Only some compounds are listed: those with a hit (about 3.2% of all), similar ones and a draw of the others.
Mtb FBA inh: inhibitors of M. tuberculosis fructose-bisphosphate aldolase; purified M. tuberculosis FBA, fluorescence read-out; inhibition, % at 1 µM; 360,000 compounds, 2.3% hits; P9WQA3; in the data active means inhibition above about 27%;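 further: 0% = vehicle and 100% = reference inhibitor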
Target sequence (P9WQA3 whole entry, looked up): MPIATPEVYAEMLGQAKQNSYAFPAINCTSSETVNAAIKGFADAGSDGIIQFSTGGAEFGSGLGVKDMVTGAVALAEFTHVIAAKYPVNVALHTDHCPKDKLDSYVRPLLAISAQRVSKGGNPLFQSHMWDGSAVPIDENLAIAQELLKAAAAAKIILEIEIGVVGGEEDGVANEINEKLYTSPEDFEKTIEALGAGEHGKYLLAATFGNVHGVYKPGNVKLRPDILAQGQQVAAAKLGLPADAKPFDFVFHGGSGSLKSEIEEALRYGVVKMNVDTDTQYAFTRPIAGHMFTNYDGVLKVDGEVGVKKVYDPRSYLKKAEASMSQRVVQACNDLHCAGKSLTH
PrPC surface inh: cell surface PrPC inhibition, primary TR-FRET screen; AID 720596; TR-FRET read-out; inhibition, % at 13.8 µM; P04156; 370,000 compounds, 0.43% hits; in the data active means inhibition above about 24%; further: 0% = median of the test wells and 100% = reference compound wells
GDH-TPI counter: GDH-TPI coupled enzyme inhibition counter-screen; AID 588335; GDH-TPI coupled enzyme counterscreen, NADH absorbance; inhibition, % at 4.8 µM; 360,000 compounds, 1.2% hits; in the data active means inhibition above about 30%;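 further: 0% = DMSO wells and 100% = wells lacking the enzyme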
TcdB GH inh: blocks C. difficile toxin B glycohydrolase activity | TcdB glycohydrolase enzymatic assay, plate reader | inhibition, % at 9.99 µM | 350,000 compounds, 0.24% hits; in the data active means inhibition above about 10%
Y pestis TopoI: inhibitors of Yersinia pestis topoisomerase I. activity, % at 10 µM. 360,000 compounds, 0.064% hits. AID 504884. Y. pestis Topo-I cleavage product accumulation, plate reader; in the data active means activity above about 50%, passing the limit was not always enough
Active calls of the source: *; nt = no result given; + = active, no number.

SMILES	Mtb FBA inh	PrPC surface inh	GDH-TPI counter	TcdB GH inh	Y pestis TopoI
CCOc1ccc(NC2OC(C)C(O)C(O)C2O)c([N+](=O)[O-])c1 (stereo unspecified)	112*	-25	7	2	0
CSc1nc(NCCCO)c2c3c(sc2n1)CN(C)CC3	176*	-3	-1	2	-9
Nc1c(C(=O)c2ccccc2)oc2ccc([N+](=O)[O-])cc12	3	-7	34*	1	4
CCN(c1cccc(C)c1)S(=O)(=O)c1c(C)[nH]c(=O)[nH]c1=O	0	-8	6	nt	2
CCCC(=O)Nc1cc(-c2cn3cccnc3n2)ccc1OC	19	-9	17	nt	7
C[C@H](NC(=O)C[C@@H]1C[C@@H]2c3cc(NC(=O)NC4CCCCC4)ccc3O[C@@H]2[C@H](CO)O1)c1ccccc1	nt	nt	nt	-1	nt
CC(C)OCCCn1c(-c2ccco2)nc2nc3ccccc3nc21	+	0	36*	nt	5
COCCNc1nc(SCc2ccccc2)nc2sc3c(c12)CCC3	5	0	5	nt	27
C[C@@H]1CN([C@@H](C)CO)C(=O)Cc2cc(NC(=O)Nc3ccc(C(F)(F)F)cc3)ccc2O[C@@H]1CN(C)C(=O)Nc1ccccc1	nt	nt	nt	1	nt
Cc1ccc(S(=O)(=O)Nc2ccc3c(c2)C(=O)N([C@H](C)CO)C[C@@H](C)[C@H](CN(C)C)OCCCC[C@H](C)O3)cc1	nt	nt	nt	-2	nt
O=C(Nc1cccc(-c2csc(Nc3ccc(Cl)cc3)n2)c1)c1cc([N+](=O)[O-])cc(C(F)(F)F)c1	-1	1	41*	-1	-28
CCOC(=O)N1CCC(N2C(=O)c3ccccc3C2Nc2ccc3c(C)cc(=O)oc3c2)CC1 (stereo unspecified)	+	5	20	0	4
CCNC(=O)[C@H]1[C@H](CO)[C@H]2Cn3c(ccc(-c4ccccc4F)c3=O)[C@@H]1N2CC	nt	nt	nt	-2	nt
CCOC(=O)c1sc(/N=C/N(C)C)nc1C	-2	7	31*	-1	-4
Cc1cccc(Cn2c(C(C)O)nc3ccccc32)c1 (stereo unspecified)	0	1	2	nt	9
c1ccc2sc(-c3ccc4c(c3)OCO4)nc2c1	130*	nt	18	nt	13
COCCC(=O)N1CCCC(C(=O)c2ccc3c4c(cccc24)CC3)C1 (stereo unspecified)	8	0	4	-1	8
N#Cc1nc(-c2ccccc2F)oc1NC1CCCCC1	175*	8	0	2	14
CCOC(=O)c1c(-n2c(C)cc(C=C3C(=O)NC(=S)NC3=O)c2C)sc2c1CCCC2	3	nt	32*	nt	-10
CC1=CN2C(=NC(=O)CC2(C)C(=O)N(CC(=O)NC2CCCC2)c2cc(C)cc(C)c2)C=C1 (stereo unspecified)	144*	8	3	1	5
Cc1oc2cc(OCC(=O)O)ccc2c(=O)c1Oc1ccccc1	1	10	4	2	-3
COc1ccc(S(=O)(=O)Nc2cccc3c2O[C@H](CN(C)C(=O)Nc2ccc(F)cc2)[C@H](C)CN([C@H](C)CO)C3=O)cc1	nt	nt	nt	0	nt
CCN(C(=O)COC(=O)c1ccccc1NCCO)C1CCS(=O)(=O)C1 (stereo unspecified)	129*	-3	3	2	-5
CC(=O)Nc1ccc2nc(NC(=O)COc3ccc([N+](=O)[O-])cc3)sc2c1	2	-8	7	0	-1
CCc1cc(=O)oc2c(CN3CCN(C)CC3)c(O)ccc12	+	2	18	-1	-1
SMILES	Mtb FBA inh	PrPC surface inh	GDH-TPI counter	TcdB GH inh	Y pestis TopoI
CCCN1[C@@H]2Cn3c(ccc(-c4ccccc4F)c3=O)[C@H]1[C@@H](C(=O)NCC)[C@@H]2CO	nt	nt	nt	0	nt
CO[C@@H]1CN(C)C(=O)c2ccc(NC(=O)c3ccccc3F)cc2OC[C@H](C)N(C(=O)c2ccccc2F)C[C@@H]1C	nt	nt	nt	0	nt
CN(C)c1oc(-c2ccccc2)nc1C#N	+	12	18	nt	-2
O=C(Nc1ccc(/C=C/c2nc3ccccc3o2)cc1)c1ccc(F)cc1	4	5	33*	nt	-6
CN(C)C(=O)[C@@H]1[C@@H](CO)[C@@H]2Cn3c(ccc(-c4ccccc4F)c3=O)[C@H]1N2C(=O)c1cccnc1	nt	nt	nt	0	nt
CCCc1cn(CC[C@H]2CC[C@@H](NC(=O)C3CCCC3)[C@H](CO)O2)nn1	nt	nt	nt	0	nt
CCCCn1c(CN2CCN(C(=O)c3ccco3)CC2)nc2c1c(=O)n(C)c(=O)n2C	2	-12	-3	10*	-2
CC1CC(=O)N(c2ccc(NCCc3ccc(O)cc3)c([N+](=O)[O-])c2)C1=O (stereo unspecified)	-13	-43	-12	12*	-2
COc1cc(/C=N/n2nnnc2Nc2ccccc2)cc(OC)c1OC	-2	nt	34*	nt	2
C[C@@H]1CN([C@@H](C)CO)C(=O)Cc2cc(NC(=O)c3ccncc3)ccc2O[C@H]1CN(C)C(=O)Nc1ccc(C(F)(F)F)cc1	nt	nt	nt	0	nt
